Each structure is given as a SMILES string. A number with no mark means an inactive call. Results filed as inconclusive are left out. Active and inactive are the calls of the source. Unless noted, calls follow the shape of the dose curve; as a rule, active = well fitted curve in either direction with a large enough effect (not every such curve was filed as active); inconclusive = small, poorly fitted or top-dose-only effect, or another doubt; inactive = flat fitted curve, though single readings scatter. A value given as a limit tells only on which side of the number the result lay.

In test [1] the target is Lysosomal acid glucosylceramidase (Homo sapiens) (UniProt P04062). Put plainly: Glucocerebrosidase-p2 (AID 348; in the data active = potency below about 10 µM; also: potency is read from the fitted curve at half-maximal effect). The conditions noted are these: purified GBA, blue fluorogenic substrate, 40 min. A digest of the protocol:
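Normal human glucocerebrosidase (0.2 nM) with blue fluorogenic substrate (80 uM final) in citrate/phosphate pH 5.9 with 10mM sodium taurocholate, 0.01% tween-20; 40 min RT, NaOH/glycine stop; fluorescence Ex 365/Em 440; AC50 from a titration from 0.6 nM upwards.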

A short description of test [2]: AP1 Signaling Pathway (AID 357).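 Also: ME-180 reporter cells stimulated with EGF at its EC50 level; % is scaled to controls: 0 for no effect and ±100 for the full control effect.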 The conditions noted are these: ME-180 AP-1-bla reporter, EGF-induced, beta-lactamase ratio, 5 h; at 7.69 µM (top of the series) unless noted. Put shortly:
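AP-1-bla ME-180 cells, Opti-MEM + 0.5% dialyzed FBS, plated overnight 37 °C. Cpd titration + EC50 EGF, 5 h 37 °C. CCF4 2.5 h RT; ex 405, em 460/530 ratio → %activity, AC50.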

For test [3], the target named is Cytochrome P450 1A2 (Homo sapiens) (UniProt P05177). Briefly: p450-cyp1a2 (AID 410; calls by dose curve; also: potency is read from the fitted curve at half-maximal effect;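 as to activity change, negative = inhibition: -100% = full effect of reference inhibitor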). The conditions noted are these: recombinant CYP1A2, luciferin-ME demethylation, luminescence; series mostly up to 11.4 µM. A digest of the protocol: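 20nM CYP1A2, 100uM Luciferin-ME (=Km), 100mM KPO4; cpd 10 min RT; +NADPH regen, 60 min RT; stop/detect 20 min; luminescence. Normalized to furafylline 57 uM = full inhibition.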

Test [4] is described as follows: NFAT Signaling Pathway (AID 444).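 Also: carbachol stimulus at about its EC50 of 1 µM final; % is scaled to controls: 0 for no effect and ±100 for the full control effect.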 The conditions noted are these: Jurkat NFAT-bla M1, carbachol, beta-lactamase ratio, 5 h; at 7.69 µM (top of the series) unless noted. A digest of the protocol: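 Read-out: CCF4 FRET ratio (460 nm/530 nm) after 1 h RT dye loading, used for %activity and AC50 from titration series. Cells: Jurkat NFAT-β-lactamase/M1 line, treated with compound plus 1 uM carbachol for 5 h, 37 °C.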

Test [5] in a line: Stat Signaling Pathway (AID 446).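 Also: ME-180 cervical cancer cells given 40 pM IL-6 alongside compound; SIE-controlled beta-lactamase reporter measured as 460/530 nm FRET emission ratio; % is scaled to controls: 0 for no effect and ±100 for the full control effect.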 The conditions noted are these: ME-180 (cervical carcinoma) SIE beta-lactamase reporter, IL-6 stimulated, 5 h; at 7.69 µM (top of the series) unless noted. Put shortly: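 FRET read-out (405 nm excitation, 460/530 nm emission) of a beta-lactamase reporter under a STAT-inducible element in ME-180 cervical carcinoma cells. Cells with compound receive 40 pM IL-6 for 5 h. Values are normalised to AC90 stimulation and AC90 JAK-inhibitor controls.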

Test [6] deals with Glucocorticoid receptor (Homo sapiens) (UniProt P04150). Briefly: GR-GFP Redistribution (AID 450;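 active = compounds whose dose series gives a full or clear partial fitted curve of increased nuclear translocation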; also: potency is read from the fitted curve at half-maximal effect). The conditions noted are these: U2OS GR-GFP nuclear translocation, laser cytometry, 2 h.
Test [7] shares this target. Put plainly: GR-EFC Redistribution (AID 451; calls by dose curve; also: potency is read from the fitted curve at half-maximal effect). The conditions noted are these: CHO-K1 GR-EFC translocation, beta-gal luminescence, 2 h. A digest of the protocol:
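Translocation of GR-ED fusion to nuclear EA restores b-gal, read by luminescence after 1 h room-temperature detection. Engineered CHO-K1 biosensor cells, 1,000/well, exposed 2 h at 37 C to titrations up to 46 uM final.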

The target of test [8] is Mitogen-activated protein kinase 10 (Mus musculus) (UniProt Q61831). Briefly: JNK3 AlphaScreen Assay (AID 530).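 Also: kinase came from lysate of stimulated human HepG2 cells; signal reports phosphorylation of biotinylated GST-cJun 1-79 at Ser73 with 10 µM ATP; % is scaled to controls: 0 for no effect and ±100 for the full control effect.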 The conditions noted are these: JNK3 lysate, c-Jun phosphorylation; series mostly up to 11.4 µM. A digest of the protocol:
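Kinase buffer: 20 mM Tris-HCl pH 7.6, 10 mM MgCl2, 1 mM DTT, 0.1 mM Na3VO4, 0.01% Tween-20; ATP 10 uM. Substrate biotin-GST-cJun(1-79), enzyme from activated HepG2 lysates. Detection by Ser73 phospho-antibody AlphaScreen.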

The target of test [9] is 3',5'-cyclic-AMP phosphodiesterase 4B (Homo sapiens) (UniProt Q07343). Put plainly: qHTS Assay for Inhibitors of PDE-IV (AID 607; active = well fitted activation curve with a large enough effect in the main read-out, with a control signal flat, not every such curve was filed as active; also: % of control where 0% means no effect). The conditions noted are these: HEK293 ACTOne CNG channel cells, membrane potential fluorescence; series mostly up to 22.9 µM. Put shortly:
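Cell-based read-out of cAMP via a modified cyclic nucleotide-gated channel and membrane potential dye (535/590 nm) in HEK293 cells expressing PDE4 endogenously. Compounds tested up to 22.9 uM final; 100 uM RO 20-1724 reference.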

In test [10] the target is Cytochrome P450 2C9 (Homo sapiens) (UniProt P11712). Briefly: qHTS Assay for Inhibitors and Substrates of Cytochrome P450 2C9 (AID 883; active = well fitted curve in the direction sought with a large enough effect; an effect the other way counts as inactive or inconclusive; also: potency is read from the fitted curve at half-maximal effect; nearly all actives have a fitted effect of over 60% in size). The conditions noted are these: recombinant CYP2C9, luciferin-H luminescence, 60 min; series mostly up to 11.4 µM. Put shortly: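 Inhibition of CYP2C9 is scored as loss of luminescence, with 57uM sulphaphenazole defining 100% inhibition. Substrate Luciferin-H is used at 100uM, equal to its KM; enzyme at 10nM in 25mM KPO4, 60 min at 37C with NADPH regeneration.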

The target in test [11] is Cytochrome P450 3A4 (Homo sapiens) (UniProt P08684). Briefly: qHTS Assay for Inhibitors and Substrates of Cytochrome P450 3A4 (AID 884; active = well fitted curve in the direction sought with a large enough effect; an effect the other way counts as inactive or inconclusive; also: potency is read from the fitted curve at half-maximal effect; nearly all actives have a fitted effect of over 50% in size). The conditions noted are these: recombinant CYP3A4, Luciferin-PPXE luminescence; series mostly up to 57.1 µM. Put shortly: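 Luminescent readout of luciferin produced by CYP3A4 (20 nM) dealkylation of Luciferin-PPXE, 25 uM (its KM). NADPH-driven reaction ran 60 min at RT after 10 min compound preincubation; data scaled to 57 uM ketoconazole as 100% inhibition.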

For test [12] the target is unchanged. Briefly: qHTS Assay for Activators of Cytochrome P450 3A4 (AID 885; active = well fitted curve in the direction sought with a large enough effect; an effect the other way counts as inactive or inconclusive; also: nearly all actives have a fitted effect of over 65% in size). The conditions noted are these: recombinant CYP3A4, Luciferin-PPXE luminescence, 60 min; series mostly up to 11.4 µM. Put shortly: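 Luminescent readout of luciferin formed from 25 uM Luciferin-PPXE (KM level) by 20 nM CYP3A4 in 200 mM KPO4, with 60 min NADPH-driven reaction at room temperature after 10 min compound exposure. Ketoconazole (57 uM) defined 100% inhibition.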

In test [13] the target is Cytochrome P450 2D6 (Homo sapiens) (UniProt P10635). Put plainly: qHTS Assay for Inhibitors and Substrates of Cytochrome P450 2D6 (AID 891; active = well fitted curve in the direction sought with a large enough effect; an effect the other way counts as inactive or inconclusive; also: potency is read from the fitted curve at half-maximal effect; nearly all actives have a fitted effect of over 60% in size). The conditions noted are these: recombinant CYP2D6, luciferin-ME EGE luminescence; series mostly up to 11.4 µM. Put shortly:
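Luminescent read-out of luciferin formed by 5 nM human CYP2D6 demethylating 30 uM Luciferin-ME EGE (Km level) over 60 min at room temperature after NADPH regeneration addition. Data normalized to full inhibition by 1.43 uM quinidine.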

In test [14] the target is Cytochrome P450 2C19 (Homo sapiens) (UniProt P33261). Put plainly: qHTS Assay for Inhibitors and Substrates of Cytochrome P450 2C19 (AID 899; active = well fitted curve in the direction sought with a large enough effect; an effect the other way counts as inactive or inconclusive; also: potency is read from the fitted curve at half-maximal effect; nearly all actives have a fitted effect of over 60% in size). The conditions noted are these: recombinant CYP2C19, luciferin-H EGE luminescence; series mostly up to 11.4 µM. Put shortly:
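5nM enzyme + 10uM Luciferin-H EGE (=KM), 50mM KPO4; cpd pin-transferred, 10 min 37C; NADPH regen, 60 min 37C; stopped w/ luciferin detection reagent, 20 min; luminescence. Normalized to 57uM ketoconazole (AC100).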

Chain of Cytochrome P450 1A2 (Homo sapiens) (P05177 whole entry, looked up): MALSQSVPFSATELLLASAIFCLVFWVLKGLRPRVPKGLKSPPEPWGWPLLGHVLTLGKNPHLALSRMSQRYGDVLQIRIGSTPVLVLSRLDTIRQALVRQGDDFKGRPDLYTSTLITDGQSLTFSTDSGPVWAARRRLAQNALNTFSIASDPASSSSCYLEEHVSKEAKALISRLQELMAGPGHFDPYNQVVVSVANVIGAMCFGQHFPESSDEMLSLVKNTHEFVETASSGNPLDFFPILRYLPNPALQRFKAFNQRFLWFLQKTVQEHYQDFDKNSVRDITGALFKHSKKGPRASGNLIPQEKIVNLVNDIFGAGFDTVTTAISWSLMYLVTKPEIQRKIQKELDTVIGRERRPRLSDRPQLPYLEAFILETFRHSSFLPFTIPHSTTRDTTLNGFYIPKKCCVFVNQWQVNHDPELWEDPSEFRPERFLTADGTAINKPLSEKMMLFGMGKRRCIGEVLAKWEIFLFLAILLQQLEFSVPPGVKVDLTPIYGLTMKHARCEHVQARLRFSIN
Chain of Lysosomal acid glucosylceramidase (Homo sapiens) (P04062 whole entry, looked up): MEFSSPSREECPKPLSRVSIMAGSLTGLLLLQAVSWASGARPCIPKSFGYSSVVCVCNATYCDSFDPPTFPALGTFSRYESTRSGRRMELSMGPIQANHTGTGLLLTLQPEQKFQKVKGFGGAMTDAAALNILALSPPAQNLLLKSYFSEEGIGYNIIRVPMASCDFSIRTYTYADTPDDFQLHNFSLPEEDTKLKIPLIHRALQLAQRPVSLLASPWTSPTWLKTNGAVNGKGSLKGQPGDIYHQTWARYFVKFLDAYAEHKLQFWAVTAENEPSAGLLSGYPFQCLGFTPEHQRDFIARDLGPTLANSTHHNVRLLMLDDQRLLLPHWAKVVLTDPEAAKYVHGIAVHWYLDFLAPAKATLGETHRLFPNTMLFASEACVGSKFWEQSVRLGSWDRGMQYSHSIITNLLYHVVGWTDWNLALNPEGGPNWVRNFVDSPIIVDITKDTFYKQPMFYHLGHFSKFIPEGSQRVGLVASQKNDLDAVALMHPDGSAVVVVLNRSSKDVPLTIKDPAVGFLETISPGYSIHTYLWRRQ
Chain of 3',5'-cyclic-AMP phosphodiesterase 4B (Homo sapiens) (Q07343 whole entry, looked up): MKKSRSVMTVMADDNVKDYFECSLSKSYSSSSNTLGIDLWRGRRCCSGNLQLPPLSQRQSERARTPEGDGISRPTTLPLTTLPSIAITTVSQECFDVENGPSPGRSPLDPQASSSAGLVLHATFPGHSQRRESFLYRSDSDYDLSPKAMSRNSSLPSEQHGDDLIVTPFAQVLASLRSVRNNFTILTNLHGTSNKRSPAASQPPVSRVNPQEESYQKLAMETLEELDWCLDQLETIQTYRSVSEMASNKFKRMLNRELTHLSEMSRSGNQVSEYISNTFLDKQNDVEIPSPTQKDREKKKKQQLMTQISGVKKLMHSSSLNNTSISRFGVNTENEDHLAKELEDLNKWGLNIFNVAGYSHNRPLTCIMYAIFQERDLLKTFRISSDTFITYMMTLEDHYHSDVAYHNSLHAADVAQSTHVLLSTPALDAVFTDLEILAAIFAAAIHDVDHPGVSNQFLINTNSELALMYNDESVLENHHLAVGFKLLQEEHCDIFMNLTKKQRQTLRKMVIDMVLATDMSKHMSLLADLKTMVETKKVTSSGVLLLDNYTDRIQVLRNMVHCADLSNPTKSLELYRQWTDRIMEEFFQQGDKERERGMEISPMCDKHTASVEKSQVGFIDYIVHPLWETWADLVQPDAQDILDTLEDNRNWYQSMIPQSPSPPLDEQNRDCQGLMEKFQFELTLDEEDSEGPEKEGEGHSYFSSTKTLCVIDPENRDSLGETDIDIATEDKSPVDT
Chain of Glucocorticoid receptor (Homo sapiens) (P04150 whole entry, looked up): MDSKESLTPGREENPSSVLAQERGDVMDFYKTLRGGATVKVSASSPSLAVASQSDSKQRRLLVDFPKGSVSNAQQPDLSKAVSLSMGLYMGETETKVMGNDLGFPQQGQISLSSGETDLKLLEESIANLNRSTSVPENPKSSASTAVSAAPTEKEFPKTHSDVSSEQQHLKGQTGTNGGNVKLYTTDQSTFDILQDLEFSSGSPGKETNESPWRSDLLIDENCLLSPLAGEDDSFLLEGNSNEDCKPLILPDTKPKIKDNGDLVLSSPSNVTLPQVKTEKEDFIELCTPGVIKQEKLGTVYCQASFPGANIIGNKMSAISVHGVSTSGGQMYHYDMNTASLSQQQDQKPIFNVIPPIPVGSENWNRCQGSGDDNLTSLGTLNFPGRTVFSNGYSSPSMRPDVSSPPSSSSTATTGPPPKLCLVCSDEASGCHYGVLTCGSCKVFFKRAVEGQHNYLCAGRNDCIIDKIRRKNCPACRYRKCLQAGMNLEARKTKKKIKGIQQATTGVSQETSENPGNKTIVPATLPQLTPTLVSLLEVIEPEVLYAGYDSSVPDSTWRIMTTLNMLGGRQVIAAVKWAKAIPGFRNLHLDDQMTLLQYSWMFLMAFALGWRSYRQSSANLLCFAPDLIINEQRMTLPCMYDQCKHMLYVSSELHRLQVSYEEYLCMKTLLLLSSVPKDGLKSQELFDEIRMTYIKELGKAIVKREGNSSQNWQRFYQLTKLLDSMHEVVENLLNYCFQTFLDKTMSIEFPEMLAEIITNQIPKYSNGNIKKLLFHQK
Chain of Cytochrome P450 3A4 (Homo sapiens) (P08684 whole entry, looked up): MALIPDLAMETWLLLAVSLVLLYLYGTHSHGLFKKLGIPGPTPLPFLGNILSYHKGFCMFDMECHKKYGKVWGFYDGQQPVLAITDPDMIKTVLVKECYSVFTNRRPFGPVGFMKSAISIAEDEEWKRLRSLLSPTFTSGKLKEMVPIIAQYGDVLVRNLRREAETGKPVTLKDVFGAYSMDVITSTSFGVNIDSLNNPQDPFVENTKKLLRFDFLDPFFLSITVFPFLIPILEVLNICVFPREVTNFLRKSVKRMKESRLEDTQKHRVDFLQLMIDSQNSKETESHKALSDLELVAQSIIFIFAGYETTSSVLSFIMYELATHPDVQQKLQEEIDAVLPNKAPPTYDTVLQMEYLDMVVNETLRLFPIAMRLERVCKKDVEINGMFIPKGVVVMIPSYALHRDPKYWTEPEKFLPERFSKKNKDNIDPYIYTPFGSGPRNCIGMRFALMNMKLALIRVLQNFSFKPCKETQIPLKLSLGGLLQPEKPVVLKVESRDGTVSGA
Chain of Cytochrome P450 2C9 (Homo sapiens) (P11712 whole entry, looked up): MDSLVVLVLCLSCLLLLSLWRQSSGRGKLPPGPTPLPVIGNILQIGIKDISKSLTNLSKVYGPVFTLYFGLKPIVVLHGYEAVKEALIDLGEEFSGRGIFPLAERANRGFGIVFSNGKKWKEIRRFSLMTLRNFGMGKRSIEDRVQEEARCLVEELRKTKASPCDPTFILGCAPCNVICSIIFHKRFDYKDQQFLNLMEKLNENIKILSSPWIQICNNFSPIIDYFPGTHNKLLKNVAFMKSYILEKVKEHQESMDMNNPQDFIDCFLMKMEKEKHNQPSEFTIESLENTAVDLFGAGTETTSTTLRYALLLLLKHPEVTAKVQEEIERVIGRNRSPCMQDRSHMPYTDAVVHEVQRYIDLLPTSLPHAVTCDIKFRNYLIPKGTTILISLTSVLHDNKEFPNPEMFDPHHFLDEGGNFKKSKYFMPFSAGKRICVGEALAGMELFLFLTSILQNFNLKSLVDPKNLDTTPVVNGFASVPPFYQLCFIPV
Chain of Cytochrome P450 2C19 (Homo sapiens) (P33261 whole entry, looked up): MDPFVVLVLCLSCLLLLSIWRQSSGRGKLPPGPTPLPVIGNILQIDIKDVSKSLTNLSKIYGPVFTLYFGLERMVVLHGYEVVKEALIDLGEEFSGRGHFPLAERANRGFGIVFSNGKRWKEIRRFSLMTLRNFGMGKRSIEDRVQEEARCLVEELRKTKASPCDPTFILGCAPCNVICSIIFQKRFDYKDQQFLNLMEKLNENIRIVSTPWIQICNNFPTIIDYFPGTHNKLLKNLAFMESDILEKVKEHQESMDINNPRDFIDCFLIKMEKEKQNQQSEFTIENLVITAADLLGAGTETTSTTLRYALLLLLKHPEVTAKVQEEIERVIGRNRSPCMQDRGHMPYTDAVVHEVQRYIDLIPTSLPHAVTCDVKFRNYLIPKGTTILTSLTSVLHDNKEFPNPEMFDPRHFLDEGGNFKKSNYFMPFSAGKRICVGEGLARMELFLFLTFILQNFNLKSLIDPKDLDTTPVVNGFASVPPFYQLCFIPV
Chain of Cytochrome P450 2D6 (Homo sapiens) (P10635 whole entry, looked up): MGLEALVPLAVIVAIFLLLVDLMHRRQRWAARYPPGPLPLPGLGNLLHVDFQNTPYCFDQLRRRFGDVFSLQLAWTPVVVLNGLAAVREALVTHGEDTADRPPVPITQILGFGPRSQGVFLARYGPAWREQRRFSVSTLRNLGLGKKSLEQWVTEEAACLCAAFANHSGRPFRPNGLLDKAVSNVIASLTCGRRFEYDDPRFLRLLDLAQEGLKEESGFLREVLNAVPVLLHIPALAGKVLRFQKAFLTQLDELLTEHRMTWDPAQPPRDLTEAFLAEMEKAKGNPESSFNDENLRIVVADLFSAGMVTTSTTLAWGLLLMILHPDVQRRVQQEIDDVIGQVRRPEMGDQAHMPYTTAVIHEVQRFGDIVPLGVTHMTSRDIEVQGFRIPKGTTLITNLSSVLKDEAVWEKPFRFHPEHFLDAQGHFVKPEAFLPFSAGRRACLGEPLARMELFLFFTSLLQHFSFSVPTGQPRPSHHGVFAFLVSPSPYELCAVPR

`C[C@@H](N=C(N)N)C(=O)O`: the Potency in test [1] was more than 11.4 µM; in test [6] it was more than 46 µM; in test [7], more than 9.22 µM. For the same molecule, the activity change, negative = inhibition was -6.66% in test [2] and 16.8% in test [4]. In addition, the Potency result in test [3], in test [8] and in test [9] was “inactive” throughout. The activity, negative = inhibition in test [5] was -6.68%.

Turning to `c1ccc(CCCNc2nnnc3ccccc23)cc1`, the Potency was more than 11.4 µM in [1], 3.98 µM (active) in test [3], more than 46 µM in [6] and more than 9.22 µM in test [7]. Further, the activity change, negative = inhibition in test [2] is -4.34%; in test [4] it was -23%. The activity, negative = inhibition in [5] is -4.36%. Moreover, the Potency entry in [8] and in test [9] was “inactive” throughout.

On to `NCS(=O)(=O)O`, for which the Potency in test [1] was more than 11.4 µM; in [6], more than 46 µM; in test [7] it was more than 9.22 µM. The activity change, negative = inhibition in [2] was -4.59%; in [3] it was -5.6% [at 2.29 µM]; in test [4] it was 2.65%. For the same molecule, the activity, negative = inhibition in test [5] is -0.0948%. The Potency entry in test [8] and in [9] was “inactive” in each case.

As for `COc1ccc(CN[C@H](C)C(=O)O)cc1`, the Potency was more than 11.4 µM in test [1], more than 46 µM in [6] and more than 9.22 µM in test [7]. Also, the activity change, negative = inhibition in [2] was -9.23%; in test [4], -12%. Besides, the Potency result in test [3], in test [8] and in test [9] was “inactive” in each case. Besides, in test [5], the activity, negative = inhibition is 2.1%.

Take `CC(CCC(=O)O)(c1cc(Br)c(O)c(Br)c1)c1cc(Br)c(O)c(Br)c1`: the Potency was more than 11.4 µM in test [1], more than 46 µM in [6], more than 9.22 µM in test [7] and 3.16 µM (active) in test [10]. Also, the activity change, negative = inhibition in [2] was 17.5%; in test [3] it was -17.9% [at 2.29 µM]; in test [4], 3.8%. For the same molecule, the activity, negative = inhibition in test [5] is 0.505%. Also, the Potency result in [8] and in [9] was “inactive” throughout.

Consider `CC1=CC(C)(C)Nc2ccc(CSc3ccccc3)cc21`, for which the Potency is more than 11.4 µM in [1]; 0.501 µM (active) in test [3]; more than 46 µM in test [6]; more than 9.22 µM in [7]; 0.199 µM (active) in test [10]; 3.98 µM (active) in test [11]. Also, the figures for the Potency in test [13] and in test [14] were 0.631 µM (active) and 0.316 µM (active), respectively. For the same molecule, the activity change, negative = inhibition was 3.94% in test [2] and -4.82% in [4]. In addition, the activity, negative = inhibition in [5] was -11.8%. The Potency entry in test [8], in test [9] and in test [12] was “inactive” in each case.

On to `S=c1nc[nH]c2c1ncn2Cc1ccco1`, for which the Potency in [1] is more than 11.4 µM; in [6] it was more than 46 µM; in [7], more than 9.22 µM. The figures for the activity change, negative = inhibition in [2] and in test [4] were 8.99% and -0.242%, respectively. The Potency entry in [3], in test [8] and in test [9] was “inactive” throughout. The activity, negative = inhibition in [5] was 5.55%.
